# From the supplement of paper PMC6411743
# ± gives the standard deviation of the averaged measurements. Targets with the largest changes are over-represented here; the source holds about 6,200 in all.
# Tests used:
# Experiment in all cases: NP40-soluble protein abundance relative to vehicle (solubility fold change) (ratio); higher = more soluble protein in presence of AMP-PNP
# DDX49 = molecular target: T1, DDX49 (UniProt Q9Y6V7)
# T1 sequence (whole entry): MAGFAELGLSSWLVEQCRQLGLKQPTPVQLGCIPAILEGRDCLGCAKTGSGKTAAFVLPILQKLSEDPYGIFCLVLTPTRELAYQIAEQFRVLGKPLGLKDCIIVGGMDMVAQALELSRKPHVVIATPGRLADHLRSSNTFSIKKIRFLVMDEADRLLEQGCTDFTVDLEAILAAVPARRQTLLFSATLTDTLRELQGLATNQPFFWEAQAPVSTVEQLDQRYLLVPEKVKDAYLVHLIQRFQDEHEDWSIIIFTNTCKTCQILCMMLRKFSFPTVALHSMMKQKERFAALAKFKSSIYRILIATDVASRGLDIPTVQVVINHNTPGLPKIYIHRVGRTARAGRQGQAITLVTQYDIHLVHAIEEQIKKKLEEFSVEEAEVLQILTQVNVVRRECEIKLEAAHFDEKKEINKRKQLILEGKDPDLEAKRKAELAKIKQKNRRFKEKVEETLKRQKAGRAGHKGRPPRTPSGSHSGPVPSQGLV
# Procedure, shortened: (§1)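 Each value is a fold change relative to the detergent-processed vehicle, calculated per replicate from vsn-normalised intensities. Jurkat crude lysate received eight concentrations (0.1 to 10 mM) for 10 min at room temperature and 3 min at 37 °C, then was solubilised in 0.8% NP40 with benzonase (60 min, 4 °C). The ultracentrifuged supernatant was TMT-labelled and run by LC-MS/MS in three independent experiments.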
# MAD1L1 = molecular target: T2, MAD1L1 (UniProt Q9Y6D9)
# T2 sequence (whole entry): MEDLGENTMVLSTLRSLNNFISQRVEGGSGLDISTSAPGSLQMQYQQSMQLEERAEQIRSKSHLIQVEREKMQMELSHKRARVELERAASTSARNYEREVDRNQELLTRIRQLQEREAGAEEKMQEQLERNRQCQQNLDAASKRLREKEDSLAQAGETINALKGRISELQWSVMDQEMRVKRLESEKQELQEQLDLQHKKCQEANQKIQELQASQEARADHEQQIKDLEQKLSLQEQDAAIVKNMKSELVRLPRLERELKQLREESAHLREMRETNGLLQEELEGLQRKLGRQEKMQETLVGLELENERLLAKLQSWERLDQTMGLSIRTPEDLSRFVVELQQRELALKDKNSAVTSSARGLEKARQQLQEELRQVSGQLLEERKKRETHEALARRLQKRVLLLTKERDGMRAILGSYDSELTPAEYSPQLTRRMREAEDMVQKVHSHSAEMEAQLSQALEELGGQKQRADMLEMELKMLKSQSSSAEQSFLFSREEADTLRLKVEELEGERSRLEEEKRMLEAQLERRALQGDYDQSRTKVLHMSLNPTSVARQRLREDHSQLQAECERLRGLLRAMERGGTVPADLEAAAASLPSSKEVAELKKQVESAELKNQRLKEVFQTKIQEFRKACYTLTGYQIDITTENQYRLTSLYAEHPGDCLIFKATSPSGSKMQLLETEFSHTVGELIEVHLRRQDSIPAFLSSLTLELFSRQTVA
# Procedure, shortened: as §1
# OAS3 = molecular target: T3, OAS3 (UniProt Q9Y6K5)
# T3 sequence (whole entry): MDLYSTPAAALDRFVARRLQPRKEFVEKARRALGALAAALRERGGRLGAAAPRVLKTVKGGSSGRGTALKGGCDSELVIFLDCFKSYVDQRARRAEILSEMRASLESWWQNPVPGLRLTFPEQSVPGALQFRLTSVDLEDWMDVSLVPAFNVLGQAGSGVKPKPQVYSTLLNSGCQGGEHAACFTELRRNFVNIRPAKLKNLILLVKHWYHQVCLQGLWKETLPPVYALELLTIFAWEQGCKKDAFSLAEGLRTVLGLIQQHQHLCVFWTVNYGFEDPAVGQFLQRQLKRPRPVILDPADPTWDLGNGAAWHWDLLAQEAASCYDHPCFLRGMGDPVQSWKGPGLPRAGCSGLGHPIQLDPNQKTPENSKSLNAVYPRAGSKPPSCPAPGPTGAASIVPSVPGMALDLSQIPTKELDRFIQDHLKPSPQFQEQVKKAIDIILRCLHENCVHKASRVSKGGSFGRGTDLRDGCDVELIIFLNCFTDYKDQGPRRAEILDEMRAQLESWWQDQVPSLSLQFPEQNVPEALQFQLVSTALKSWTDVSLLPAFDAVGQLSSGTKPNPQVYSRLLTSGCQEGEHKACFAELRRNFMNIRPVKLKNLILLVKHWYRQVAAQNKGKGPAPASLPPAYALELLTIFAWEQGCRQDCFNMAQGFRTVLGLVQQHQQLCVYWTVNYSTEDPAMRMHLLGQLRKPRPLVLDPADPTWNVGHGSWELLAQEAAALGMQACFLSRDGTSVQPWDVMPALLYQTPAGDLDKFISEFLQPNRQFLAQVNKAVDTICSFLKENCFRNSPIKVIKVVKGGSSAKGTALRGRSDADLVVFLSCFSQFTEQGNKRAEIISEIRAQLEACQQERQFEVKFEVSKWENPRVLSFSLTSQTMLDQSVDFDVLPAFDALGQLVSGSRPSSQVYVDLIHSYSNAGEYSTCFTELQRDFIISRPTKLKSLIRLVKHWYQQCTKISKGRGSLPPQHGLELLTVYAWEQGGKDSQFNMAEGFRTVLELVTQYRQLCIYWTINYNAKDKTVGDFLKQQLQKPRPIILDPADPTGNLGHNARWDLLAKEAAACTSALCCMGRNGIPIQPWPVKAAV
# Procedure, shortened: as §1
# S4R3R2 = S4R3R2 (UniProt Q9NXR5)
# Procedure, shortened: as §1
# S4R3R2, sequence (Q9NXR5 whole entry, one chain of several): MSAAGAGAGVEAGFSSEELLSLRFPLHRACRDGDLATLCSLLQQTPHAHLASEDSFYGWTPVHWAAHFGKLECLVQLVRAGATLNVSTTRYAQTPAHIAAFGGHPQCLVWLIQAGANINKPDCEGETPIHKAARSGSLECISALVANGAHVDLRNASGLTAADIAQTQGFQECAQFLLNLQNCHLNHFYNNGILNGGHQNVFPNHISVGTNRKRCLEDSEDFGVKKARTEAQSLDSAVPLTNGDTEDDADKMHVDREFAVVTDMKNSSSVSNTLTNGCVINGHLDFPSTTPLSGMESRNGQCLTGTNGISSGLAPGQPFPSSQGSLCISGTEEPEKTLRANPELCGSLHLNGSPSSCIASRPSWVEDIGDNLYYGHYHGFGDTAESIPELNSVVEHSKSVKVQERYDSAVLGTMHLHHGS
compound,measurement,setting,value
Nc1ncnc2c1ncn2[C@@H]1O[C@H](COP(=O)(O)OP(=O)(O)NP(=O)(O)O)[C@@H](O)[C@H]1O [adenylyl imidodiphosphate],NP40-soluble protein abundance,DDX49; concentration: 1mM,1.09 ± 0.076
same,NP40-soluble protein abundance,DDX49; concentration: 2mM,1.13 ± 0.092
same,NP40-soluble protein abundance,DDX49; concentration: 4mM,1.15 ± 0.12
same,NP40-soluble protein abundance,DDX49; concentration: 6mM,1.13 ± 0.1
same,NP40-soluble protein abundance,DDX49; concentration: 8mM,1.15 ± 0.12
same,NP40-soluble protein abundance,DDX49; concentration: 10mM,1.24 ± 0.21
same,NP40-soluble protein abundance,MAD1L1; concentration: 1mM,1.02 ± 0.028
same,NP40-soluble protein abundance,MAD1L1; concentration: 2mM,1.03 ± 0.039
same,NP40-soluble protein abundance,MAD1L1; concentration: 4mM,1.02 ± 0.047
same,NP40-soluble protein abundance,MAD1L1; concentration: 6mM,0.986 ± 0.021
same,NP40-soluble protein abundance,MAD1L1; concentration: 8mM,0.983 ± 0.046
same,NP40-soluble protein abundance,MAD1L1; concentration: 10mM,1 ± 0.057
same,NP40-soluble protein abundance,OAS3; concentration: 1mM,1.01 ± 0.012
same,NP40-soluble protein abundance,OAS3; concentration: 2mM,1.02 ± 0.04
same,NP40-soluble protein abundance,OAS3; concentration: 4mM,1.02 ± 0.032
same,NP40-soluble protein abundance,OAS3; concentration: 6mM,0.998 ± 0.033
same,NP40-soluble protein abundance,OAS3; concentration: 8mM,1.02 ± 0.043
same,NP40-soluble protein abundance,OAS3; concentration: 10mM,0.998 ± 0.018
same,NP40-soluble protein abundance,S4R3R2; concentration: 1mM,1.04 ± 0.031
same,NP40-soluble protein abundance,S4R3R2; concentration: 2mM,1.05 ± 0.063
same,NP40-soluble protein abundance,S4R3R2; concentration: 4mM,1.02 ± 0.027
same,NP40-soluble protein abundance,S4R3R2; concentration: 6mM,1.01 ± 0.041
same,NP40-soluble protein abundance,S4R3R2; concentration: 8mM,0.983 ± 0.011
same,NP40-soluble protein abundance,S4R3R2; concentration: 10mM,0.983 ± 0.022
